We go through 10 compounds from PubChem BioAssay.

Each structure is given as a SMILES string. Records with an inconclusive call do not appear. The source made the active and inactive calls.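 How the source made its calls, unless noted: active means viability at or under a set limit in both replicates, limit being median viability minus 3 SD (cut at about 48% in these data, passing the limit was not always enough); inconclusive means at or under the limit in just one replicate; inactive means at or above the limit in both replicates.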

Assay [1] is described as follows: reducers of endogenous Her2 protein level, primary screen, SKBR3 breast tumor cells, AlphaScreen, ATP viability (AID 461;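 active means Her2 level under about 52% in both replicate screens, with viability over 70% of control, limit read from the data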;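 on Her2 level: lower value means less Her2 protein in the cells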;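 on viability: percent of carrier control wells set as 100% viability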). To be noted: 18-24 h, measured here: SKBR3 viability, ATP luminescence, at 10 µM.
The target in assay [2] is Receptor tyrosine-protein kinase erbB-2 (Homo sapiens) (UniProt P04626). Described as above. The conditions noted are these: 18-24 h, at 10 µM, stronger effect = lower value.
Assay [3] in a line: SK-BR-3 cell growth inhibitors, pilot screen, 24 h, human (AID 572;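 active means viability at or below 10% of carrier control in both of two separate runs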;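 further: compound exposure lasted between 18 and 24 h rather than exactly 24 h; 100% = carrier-treated control wells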). To be noted: SK-BR-3 viability, CellTiter-Glo luminescence, at 10 µM, stronger effect = lower value.
Assay [4] can be described thus: HUVEC growth inhibition – cell-based, human, primary screen (AID 575;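 active means viability at or below 30% in both replicate assays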;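 further: 100% = median of untreated cell wells with 0.1% DMSO on each plate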). The conditions noted are these: HUVEC proliferation, CellTiter-Glo luminescence, 72 h; at 10 µM; stronger effect = lower value.
The nature of assay [5]: growth inhibitors of H69AR lung tumor, primary screen, human, duplicate replicates (AID 580).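 Further: 100% = mean luminescence of untreated wells and 0% = no signal.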 The conditions noted are these: H69AR lung tumor cells viability, ATP luminescence, 72 h; at 10 µM; stronger effect = lower value.
The nature of assay [6]: reversal of MRP1-mediated doxorubicin resistance, pilot screen, H69AR cells, doxorubicin co-treatment (AID 601;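 active means viability loss from added drug above about 55%, and viability with drug at most 40%, in both replicates, limit read from the data, passing the limit was not always enough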). To be noted: CellTiter-Glo, 72 h, at 10 µM; for differential viability (reversal): stronger effect = higher value.
Assay [7] is described as follows: 384-well plate pilot, post-Golgi transport modulator project, inhibition of yeast transport mutant growth (AID 636; in the data active means inhibition above about 31%). To be noted: absorbance 615 nm, about 18 h, stronger effect = higher value.
Assay [8] is described as follows: growth suppression of yeast trafficking mutant, preliminary HTS, modulators of trafficking downstream of Golgi apparatus project, 1536-format plate, OD 615 nm (AID 637; in the data active means inhibition above about 30%). The conditions noted are these: yeast transport mutant growth, absorbance 615 nm, 18 h; stronger effect = higher value.
The nature of assay [9]: OD615 S. cerevisiae growth inhibition, permissive medium, pilot counter-assay, permissive growth control for S. cerevisiae lifespan shortening project (AID 705;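 active means growth inhibition above 25% in both replicates, a cutoff set 3 SD above the mean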). To be noted: OD615, 24 h, at 10 µM, stronger effect = higher value.
Assay [10] is described as follows: Restrictive medium S. cerevisiae growth inhibition, OD615, pilot screen of yeast lifespan reduction project, restrictive growth control (AID 706;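 active means growth inhibition above a set limit, 3 SD over mean compound inhibition, in both replicates, cut at about 43% in these data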;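 further: modified DeaD lifespan yeast strain shifted to restrictive glucose medium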). The conditions noted are these: OD615, 48 h, at 10 µM, stronger effect = higher value.
Assay [11] can be described thus: viability gain of MRP-1-high H69AR cells under doxorubicin, pilot screen, MRP-1 activator project, CellTiter-Glo, duplicate (AID 807;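 active means viability increase at or above a cutoff of the median across tested compounds plus 3 SD, cut at about 8.5% in these data, passing the limit was not always enough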;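 further: compound pretreatment 18-22 h then 72 h combined with doxorubicin; 0% = doxorubicin alone and 100% = vehicle without doxorubicin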). The conditions noted are these: H69AR viability with doxorubicin, CellTiter-Glo luminescence; at 10 µM; stronger effect = higher value.
Assay [12] in a line: growth suppression of beta-catenin knockout HCT116, pilot screen, human colon tumor cells (AID 823;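 active means cell viability at or below a set limit in both duplicate runs, the limit being the all-compound median minus 4 SD, cut at about 23% in these data, passing the limit was not always enough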;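 further: 0% = wells killed by 20 µM Hyamine and 100% = untreated DMSO cell wells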). The conditions noted are these: CellTiter-Glo, 60 h, at 10 µM, stronger effect = lower value.
Assay [13] is described as follows: growth suppression of PTEN-deleted HCT116, pilot screen, cell-based, HCT116 clonal line, CellTiter-Glo (AID 824;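 active means viability at or below 27.92% in each of two runs, the all-compound median minus 4 SD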;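 further: 0% = 20 µM Hyamine control and 100% = vehicle cell control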). To be noted: 60 h, at 10 µM, stronger effect = lower value.
Assay [14] is described as follows: inhibitors of the yeast RAM network, pilot screen, dse1pr::URA3 reporter, 5-FOA selection (AID 869;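 active means inhibition over a set limit, the all-compound mean plus 3 SD, in both replicate runs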;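 further: 0% = DMSO wells with no growth and 100% = 10 µM 1-NA-PP1 with full growth; RAM network block rescues cells from 5-FOA so hits raise OD615 growth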). To be noted: S. cerevisiae dse1pr::URA3 5-FOA growth, OD615, 2 d; at 10 µM; stronger effect = higher value; strain carries analog-sensitive mutant Cbk1 kinase.
Assay [15] can be described thus: RAM signaling pathway blockade in yeast – S. cerevisiae, Pdr1DBD-CYC8 efflux-inhibited sensitized strain, primary screen (AID 1298;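 active means RAM network inhibition above 8.4% in each of two replicates, 3 SD over the compound average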;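 further: 0% = DMSO untreated cells without growth and 100% = 10 µM 1-NA-PP1 full growth; higher means more yeast growth rescued from 5-FOA killing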). The conditions noted are these: S. cerevisiae cbk1-as DSE1-URA3 strain, 5-FOA growth OD615, 2 d; at 50 µM; stronger effect = higher value.
Where [16] appears, read: H69AR cells + 2 uM doxorubicin, measured here: viability with 2 uM doxorubicin, stronger effect = lower value.
The mark [17] stands for this setting: H69AR cells, compound alone cytotoxicity.

Receptor tyrosine-protein kinase erbB-2 (Homo sapiens), sequence (P04626 whole entry, looked up): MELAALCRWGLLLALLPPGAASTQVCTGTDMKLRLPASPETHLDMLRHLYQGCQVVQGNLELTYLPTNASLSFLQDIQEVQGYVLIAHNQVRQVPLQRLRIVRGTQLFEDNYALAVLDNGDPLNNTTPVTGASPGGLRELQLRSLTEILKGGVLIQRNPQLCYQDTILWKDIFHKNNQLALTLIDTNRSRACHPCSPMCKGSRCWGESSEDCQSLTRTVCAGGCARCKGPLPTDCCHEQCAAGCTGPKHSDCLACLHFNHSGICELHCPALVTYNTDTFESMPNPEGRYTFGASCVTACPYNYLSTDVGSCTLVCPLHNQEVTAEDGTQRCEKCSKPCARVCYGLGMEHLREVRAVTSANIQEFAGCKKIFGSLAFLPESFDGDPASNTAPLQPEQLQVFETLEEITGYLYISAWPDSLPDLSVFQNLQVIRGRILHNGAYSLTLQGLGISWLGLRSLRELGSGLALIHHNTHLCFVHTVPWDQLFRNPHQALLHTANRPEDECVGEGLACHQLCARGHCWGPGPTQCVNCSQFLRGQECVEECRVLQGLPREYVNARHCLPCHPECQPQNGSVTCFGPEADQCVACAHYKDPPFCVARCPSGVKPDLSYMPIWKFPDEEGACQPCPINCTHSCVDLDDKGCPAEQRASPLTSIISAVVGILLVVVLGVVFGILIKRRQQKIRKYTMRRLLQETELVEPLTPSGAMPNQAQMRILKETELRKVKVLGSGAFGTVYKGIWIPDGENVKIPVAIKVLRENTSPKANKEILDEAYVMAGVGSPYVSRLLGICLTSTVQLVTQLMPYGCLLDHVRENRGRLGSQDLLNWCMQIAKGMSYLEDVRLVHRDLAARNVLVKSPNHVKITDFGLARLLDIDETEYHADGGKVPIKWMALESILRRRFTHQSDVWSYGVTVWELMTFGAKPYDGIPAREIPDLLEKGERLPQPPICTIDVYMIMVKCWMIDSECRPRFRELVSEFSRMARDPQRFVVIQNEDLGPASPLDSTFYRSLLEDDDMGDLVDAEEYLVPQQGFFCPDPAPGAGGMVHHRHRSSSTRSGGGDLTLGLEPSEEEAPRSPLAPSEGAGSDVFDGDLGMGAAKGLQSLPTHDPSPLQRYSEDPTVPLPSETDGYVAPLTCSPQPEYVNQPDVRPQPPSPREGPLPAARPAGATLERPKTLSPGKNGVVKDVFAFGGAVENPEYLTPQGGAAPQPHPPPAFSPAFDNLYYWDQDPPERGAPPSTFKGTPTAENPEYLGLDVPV

With `C(=N\c1c(-c2ccccc2)nc2n1CCS2)/c1ccccc1`, the viability is 102% in [1]; 102% (inactive) in [3]; 85.9% (inactive) in assay [4]; 100% (inactive) in [5]; 89.5% in [6] (setting [16]); 100% in [6] (setting [17]). Also, the results for the viability in [12] and in assay [13] were 84.8% (inactive) and 90.2% (inactive), respectively. For the same compound, the Her2 level in assay [2] was 104% (inactive). The differential viability (reversal) in assay [6] (H69AR cells + 2 uM doxorubicin) was 10.5% (inactive). The inhibition was -1.69% (inactive) in [7], -6% (inactive) in assay [8] and 0.675% (inactive) in [14]. Further, the growth inhibition in assay [9] is 1.59% (inactive); in assay [10] it was 40.4% (inactive). Further, the viability increase in assay [11] was -4.2% (inactive). The RAM network inhibition in assay [15] is 6.86% (inactive).
`COc1ccc(C(=O)Nc2nncs2)c(OC)c1`: the viability is 95.5% in assay [1]; 95.5% (inactive) in assay [3]; 93.1% (inactive) in assay [4]; 96.9% (inactive) in [5]; 90.5% in [6] (setting [16]); 96.9% in assay [6] (setting [17]). For the same compound, the viability in [12] was 102% (inactive); in assay [13], 93.9% (inactive). For the same compound, the Her2 level in assay [2] is 112% (inactive). The differential viability (reversal) in assay [6] (H69AR cells + 2 uM doxorubicin) is 6.36% (inactive). Besides, the inhibition in assay [7] is -3.46% (inactive); in assay [8], 3.33% (inactive). In addition, the growth inhibition in [9] is -4.15% (inactive); in assay [10], -11.7% (inactive). For the same compound, the viability increase in assay [11] is -0.64% (inactive). Further, the RAM network inhibition in assay [15] was 5.61% (inactive).
As to `CCN1CCN(C(=O)c2cn(CC)c3ccc(S(=O)(=O)N(C)C)cc3c2=O)CC1`, the viability is 85.5% in [1]; 85.5% (inactive) in [3]; 100% (inactive) in [4]; 107% (inactive) in [5]; 96.5% in assay [6] (setting [16]); 107% in assay [6] (setting [17]). Further, the results for the viability in assay [12] and in assay [13] were 101% (inactive) and 93.7% (inactive), respectively. In addition, the Her2 level in assay [2] was 104% (inactive). The differential viability (reversal) in assay [6] (H69AR cells + 2 uM doxorubicin) was 11% (inactive). Also, the inhibition in [7] was 0% (inactive); in assay [8], -1% (inactive); in assay [14], 2.08% (inactive). The growth inhibition in assay [9] was -7.52% (inactive); in assay [10] it was -18% (inactive). The viability increase in assay [11] was -2.35% (inactive). In [15], the RAM network inhibition is -1.09% (inactive).
On to `CCCOc1ccc(C2C(C(=O)OC)=CN(CCOC)C=C2C(=O)OC)cc1`, for which the viability in assay [1] was 89%; in assay [3], 89% (inactive); in assay [4], 96.4% (inactive); in assay [5], 90.4% (inactive); in [6] (setting [16]), 92.7%; in assay [6] (setting [17]), 90.4%. In addition, the viability in [12] is 81.5% (inactive); in assay [13], 84.4% (inactive). Also, in assay [2], the Her2 level was 92% (inactive). Moreover, in assay [6] (H69AR cells + 2 uM doxorubicin), the differential viability (reversal) is -2.27% (inactive). The inhibition in [7] is -3.12% (inactive); in assay [8] it was 3.11% (inactive); in assay [14], 2.16% (inactive). The growth inhibition in assay [9] is -11.5% (inactive); in assay [10], 12.8% (inactive). Further, the viability increase in assay [11] was -2.37% (inactive). Further, the RAM network inhibition in assay [15] is 5.46% (inactive).
For the compound `CC(=O)C1=C(N2CCCCC2)CCC1=O`, the viability was 86% in assay [1]; 86% (inactive) in assay [3]; 109% (inactive) in assay [4]; 98.3% (inactive) in assay [5]; 86.8% in assay [6] (setting [16]); 98.3% in assay [6] (setting [17]). The viability in assay [12] was 94.5% (inactive); in assay [13], 94.7% (inactive). Besides, in assay [2], the Her2 level is 101% (inactive). Also, the differential viability (reversal) in [6] (H69AR cells + 2 uM doxorubicin) is 11.5% (inactive). For the same compound, the values for the inhibition in assay [7] and in assay [8] were -5.81% (inactive) and 5.33% (inactive), respectively. Also, the growth inhibition in [9] was 2.54% (inactive); in assay [10] it was 4.54% (inactive). For the same compound, the viability increase in assay [11] was -2.01% (inactive). Besides, in [15], the RAM network inhibition is 0.55% (inactive).
Turning to `Cc1ccc(N(C(=O)c2ccncc2)C2C=CS(=O)(=O)C2)cc1` (stereo unspecified), the viability in [1] was 108%; in [3], 108% (inactive); in assay [4], 101% (inactive); in [5], 103% (inactive); in [6] (setting [16]), 97.5%; in assay [6] (setting [17]), 103%. Also, the figures for the viability in [12] and in [13] were 93.8% (inactive) and 98.4% (inactive), respectively. In addition, the Her2 level in [2] is 110% (inactive). Besides, the differential viability (reversal) in assay [6] (H69AR cells + 2 uM doxorubicin) is 5.2% (inactive). Besides, the inhibition was 0.51% (inactive) in [7] and 7.33% (inactive) in [8]. Further, the growth inhibition was -8.7% (inactive) in assay [9] and -14% (inactive) in [10]. For the same compound, the viability increase in assay [11] is 0.88% (inactive). In addition, in [15], the RAM network inhibition is 5.22% (inactive).
As to `COc1cccc(C2CC(=O)Nc3c2c(=O)n(C)c(=O)n3C)c1OC` (stereo unspecified), the viability in assay [1] is 98.5%; in [3] it was 98.5% (inactive); in assay [4] it was 93.8% (inactive); in assay [5], 102% (inactive); in assay [6] (setting [16]), 87%; in assay [6] (setting [17]) it was 102%. For the same compound, the figures for the viability in assay [12] and in assay [13] were 98.9% (inactive) and 95.9% (inactive), respectively. For the same compound, the Her2 level in [2] is 101% (inactive). Also, the differential viability (reversal) in [6] (H69AR cells + 2 uM doxorubicin) is 15.2% (inactive). Besides, the inhibition in assay [7] was 1.33% (inactive); in assay [8], -4.75% (inactive); in assay [14], 2.06% (inactive). Moreover, the growth inhibition is -3.2% (inactive) in [9] and -1.43% (inactive) in [10]. In [11], the viability increase is 0.25% (inactive). Further, the RAM network inhibition in [15] is 7.39% (inactive).
As for `O=C(Nc1cccnc1)Nc1ccccn1`, the viability in assay [1] was 100%; in assay [3] it was 100% (inactive); in assay [4], 105% (inactive); in assay [5] it was 96.9% (inactive); in assay [6] (setting [16]) it was 87%; in assay [6] (setting [17]) it was 96.9%. Moreover, the figures for the viability in assay [12] and in [13] were 99.8% (inactive) and 92.9% (inactive), respectively. In addition, the Her2 level in [2] was 100% (inactive). Also, the differential viability (reversal) in assay [6] (H69AR cells + 2 uM doxorubicin) is 9.92% (inactive). Moreover, the inhibition in assay [7] is -1.69% (inactive); in [8], -2.33% (inactive); in assay [14] it was 0.185% (inactive). In addition, the growth inhibition was -2.38% (inactive) in [9] and -0.12% (inactive) in assay [10]. Moreover, the viability increase in assay [11] is -0.73% (inactive). Moreover, the RAM network inhibition in assay [15] is 0.51% (inactive).
On to `O=C(NC1CCCc2ccccc21)c1ccc(CNc2c(N3CCOCC3)c(=O)c2=O)cc1` (stereo unspecified), for which the viability in [1] is 86.5%; in assay [3] it was 86.5% (inactive); in assay [4], 95.5% (inactive); in [5], 91.7% (inactive); in assay [6] (setting [16]) it was 77.5%; in assay [6] (setting [17]), 91.7%. Besides, the viability in [12] was 89.1% (inactive); in [13], 59.3% (inactive). Further, the Her2 level in [2] was 100% (inactive). For the same compound, the differential viability (reversal) in assay [6] (H69AR cells + 2 uM doxorubicin) is 14.2% (inactive). Also, the inhibition is 1.79% (inactive) in assay [7] and 2.67% (inactive) in assay [8]. Further, the growth inhibition in assay [9] was -3.71% (inactive); in assay [10], -2.73% (inactive). In addition, the viability increase in assay [11] was -3.89% (inactive). Also, in assay [15], the RAM network inhibition was 6.53% (inactive).
`CCCCc1cc(=O)oc2cc(OCC(=O)N(CC)CC)c(Cl)cc12`: the viability was 98% in assay [1]; 98% (inactive) in [3]; 77.9% (inactive) in [4]; 79% (inactive) in assay [5]; 96.3% in assay [6] (setting [16]); 79% in assay [6] (setting [17]). Moreover, the viability in [12] is 93.5% (inactive); in assay [13] it was 89.6% (inactive). Moreover, in assay [2], the Her2 level was 112% (inactive). The differential viability (reversal) in assay [6] (H69AR cells + 2 uM doxorubicin) was -17.3% (inactive). In addition, the inhibition in assay [7] was -4% (inactive); in assay [8] it was -1.17% (inactive); in assay [14] it was -0.34% (inactive). Further, the growth inhibition in assay [9] is -1.69% (inactive); in assay [10], 2.79% (inactive). Besides, the viability increase in [11] is -1.39% (inactive). Also, the RAM network inhibition in assay [15] is 5.28% (inactive).
